Screening data deposited in PubChem by The Scripps Research Institute Molecular Screening Center.
Sampled rows, rich in hits. Any-hit rate of the full collection: about 4.1%.
DAX1 inh-1: DAX1 (NR0B1) inhibition, primary screen. inhibition, % at 6.8 µM. 370,000 tested, 1.1% active. HEK293T StAR-luciferase reporter, SF-1/DAX-1 repression relief;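 active = inhibition above the mean over all tested compounds plus 3 SD, cut at about 3.6% in these data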;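 also: 0% = DAX-1 cells with DMSO and 100% = cells lacking DAX-1 with DMSO; higher inhibition means more luminescence from relief of DAX-1 repression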
DAX1 inh-2: inhibits human nuclear receptor DAX1; 340,000 tested, 0.99% active; AID 504766; P51843; inhibition, % at 6.75 µM; HEK293 Gal4-DAX1 luciferase reporter, luminescence;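 active = inhibition above the mean over all tested compounds plus 3 SD, cut at about 4.2% in these data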;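 also: 0% = DAX1-transfected cells with DMSO and 100% = empty-vector control cells with DMSO; inhibition shows as a rise in luminescence from relieved DAX1 repression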
Target sequence (P51843 207-470 limits assumed): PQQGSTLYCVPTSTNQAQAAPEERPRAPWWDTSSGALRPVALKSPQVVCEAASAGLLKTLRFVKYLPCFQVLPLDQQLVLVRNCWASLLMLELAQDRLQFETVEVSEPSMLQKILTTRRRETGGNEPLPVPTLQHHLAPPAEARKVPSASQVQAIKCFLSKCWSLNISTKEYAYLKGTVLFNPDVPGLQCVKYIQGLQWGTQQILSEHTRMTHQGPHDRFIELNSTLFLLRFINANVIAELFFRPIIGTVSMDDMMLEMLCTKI
hcDAF12 agonist: H. contortus DAF-12 activation, primary screen; HEK293 hcDAF-12 lit1-tk-luc reporter, luminescence; 0% DMSO, 100% Δ7-dafachronic acid; activation, % at 6.8 µM; 370,000 tested, 1.4% active; AID 652067;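 active = activation above the mean of all tested compounds plus 3 SD, cut at about 5.5% in these data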;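 also: 100% = response to 3 µM Δ7-dafachronic acid high control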
hgDAF12 agonist: hgDAF-12 agonism, primary luciferase screen; AID 687014; activation, % at 6.8 µM; HEK293 GAL4-hgDAF12 UAS-luciferase reporter, agonist luminescence; normalized to butyrate control; 370,000 tested, 1.8% active;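 active = activation above a cutoff set at the mean of all screened compounds plus 3 SD, cut at about 10% in these data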;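 also: 0% = DMSO wells and 100% = sodium butyrate wells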
ssDAF12 agonist: activators of S. stercoralis DAF-12 nuclear receptor; HEK293 ssDAF-12/GRIP1 lit1-tk-luc reporter, luminescence; % of 3 µM dafachronic acid response; activation, % at 6.8 µM; 370,000 tested, 1% active;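 active = activation above the mean over all tested compounds plus 3 SD, cut at about 0.9% in these data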;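 also: 0% = DMSO-only wells and 100% = 3 µM delta7-dafachronic acid wells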
DAX1 conf: NR0B1 (human) inhibition, confirmation. shares compounds with DAX1 inh-1. HEK293T StAR-promoter luciferase reporter, SF-1/DAX-1 repression. inhibition, % at 6.8 µM. 2,400 tested, 87% active;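 active = inhibition above the average of every tested compound plus 3 SD, cut at about 3.8% in these data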;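 also: 0% = DAX-1 cells with DMSO and 100% = no DAX-1 control cells with DMSO; active compounds raise luminescence by relieving repression of the StAR reporter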
SF1 AF2mut Luc: counter-screen for DAX1 inhibitors: nonselective inhibitors with SF-1 AF2 mutant; shares compounds with DAX1 inh-1; inhibition, % at 6.8 µM; AID 652136; HEK293 StAR-luciferase, luminescence; 2,400 tested, 78% active;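 active = inhibition above the mean of all tested compounds plus 3 SD, cut at about 3% in these data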;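 also: 0% = DAX-1 transfected cells with DMSO and 100% = cells without DAX-1 with DMSO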
LXRb hcDAF ctr: LXR-beta agonism as hcDAF-12 counter-screen | HEK293 Gal4-LXR tk-luc reporter, luminescence, 24 h; normalized: DMSO 0%, positive control 100% | 3,400 tested, under 10 active | activation, % at 6.8 µM | shares compounds with hcDAF12 agonist;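 active = mean percent activation of the reporter above a cutoff set as the average over tested compounds plus their standard deviation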
Target sequence (P55055 whole entry, looked up, the tested form may be a part): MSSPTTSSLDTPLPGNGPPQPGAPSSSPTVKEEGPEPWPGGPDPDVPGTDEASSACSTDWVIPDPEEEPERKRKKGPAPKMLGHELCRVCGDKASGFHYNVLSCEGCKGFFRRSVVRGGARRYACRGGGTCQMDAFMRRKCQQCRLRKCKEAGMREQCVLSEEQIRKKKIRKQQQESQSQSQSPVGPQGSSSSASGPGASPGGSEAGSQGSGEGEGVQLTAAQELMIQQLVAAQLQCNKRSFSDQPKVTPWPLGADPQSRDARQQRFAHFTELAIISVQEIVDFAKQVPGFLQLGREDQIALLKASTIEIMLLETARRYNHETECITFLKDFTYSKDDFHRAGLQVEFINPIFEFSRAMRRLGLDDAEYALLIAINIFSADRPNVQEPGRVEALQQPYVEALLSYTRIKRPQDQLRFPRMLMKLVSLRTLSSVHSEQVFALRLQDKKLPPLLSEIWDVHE
hcDAF12 conf: confirmation of H. contortus DAF-12 agonists; shares compounds with hcDAF12 agonist; HEK293 hcDAF-12 lit1-tk-luc reporter, luminescence; % of Δ7-dafachronic acid response; activation, % at 6.8 µM; 3,400 tested, 61% active; AID 743032;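 active = mean activation across triplicate tests above the threshold derived from the earlier primary screen, cut at about 5.5% in these data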;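 also: 0% = DMSO only wells and 100% = 3 µM Δ7-dafachronic acid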
Active calls of the source: *; x = no result shown.

SMILES	DAX1 inh-1	DAX1 inh-2	hcDAF12 agonist	hgDAF12 agonist	ssDAF12 agonist	DAX1 conf	SF1 AF2mut Luc	LXRb hcDAF ctr	hcDAF12 conf
N#C/C(=C\c1ccc[nH]1)C(=O)Nc1ccccc1F	7.4*	1.2	12.0*	12.3*	4.3*	9.5*	7.0*	1.1	8.6*
Cc1cccnc1Nc1nc(-c2ccc(O)cc2)cs1	1.8	1.8	-0.3	9.2	-0.6	x	x	x	x
Cn1cccc1C(=O)OCc1csc(-c2ccccc2)n1	5.3*	2.0	15.7*	15.5*	3.1*	14.2*	8.0*	1.8	16.9*
COc1ccc(-c2cc(=O)c3c(O)c(OC)c(O)cc3o2)cc1	5.1*	-4.3	6.7*	9.9	1.3*	15.9*	8.3*	1.4	4.8
Cc1ccc(/C=N/NC(=O)c2ccc3c(c2)OCCO3)s1	1.9	3.6	3.3	6.4	0.5	x	x	x	x
COc1ccc(-c2nnc(SCC(=O)Nc3cccc4ccccc34)n2Cc2ccco2)cc1	-1.9	x	0.3	1.9	-0.1	x	x	x	x
COCC1CCN(C(=O)c2cc(COc3ccc(OC)c4ccccc34)on2)C1 (stereo unspecified)	5.6*	2.1	8.1*	10.7*	0.8	5.4*	5.1*	0.7	7.7*
NC(=O)c1ccccc1OCC(=O)Nc1ccc(Cl)c(Cl)c1	6.9*	5.8*	10.5*	18.1*	2.2*	20.6*	8.9*	1.8	10.8*
O=C(O)c1ccc(N/N=C/C(Br)=C/c2ccccc2)cc1	5.2*	-0.6	8.1*	22.1*	0.8	13.2*	4.2*	1.9	13.1*
Cc1ccc(C2c3c(n[nH]c3C)C(=O)N2Cc2ccccc2)cc1 (stereo unspecified)	-0.6	x	-2.4	-2.3	-0.9	x	x	x	x
CC1(O)C(c2ccccc2)=Nc2ccccc21 (stereo unspecified)	5.3*	4.5*	9.9*	11.2*	0.0	12.7*	7.6*	1.3	6.5*
O=C(/C=C/Nc1ccccc1C(F)(F)F)c1ccco1	4.9*	1.5	10.5*	19.1*	1.1*	13.3*	8.3*	1.5	9.1*
O=C1c2ccccc2S(=O)(=O)N1CC1CC(c2ccccc2Cl)=NO1 (stereo unspecified)	5.5*	3.0	8.7*	15.4*	0.6	11.0*	8.1*	0.9	13.2*
Cc1csc(NC(=O)c2cncc(Br)c2)n1	5.2*	0.4	6.8*	11.5*	0.2	13.0*	7.8*	1.3	4.4
O=C(NCCSc1ccccc1)c1ccc(Br)cc1	4.7*	0.8	7.4*	13.1*	-0.2	15.4*	7.7*	1.7	5.9*
O=C1Nc2ccccc2/C1=C\C(=O)c1ccccc1	-0.7	-1.9	-0.9	-1.9	-1.3	x	x	x	x
O=C(NNc1nc2ccccc2s1)Nc1ccc(Cl)c(Cl)c1	0.2	0.1	2.1	-6.6	-0.8	x	x	x	x
CCCn1c(C)cc(C(=O)COC(=O)c2nccnc2N)c1C	5.7*	0.2	7.4*	12.6*	1.3*	14.9*	5.6*	1.0	5.9*
C/C(=N\NC(=O)c1cccs1)c1c(O)cc(C)oc1=O	6.9*	4.7*	6.6*	12.3*	1.1*	1.5	1.8	-0.1	1.0
COc1cccc(C(=O)Nc2nnc(C(C)C)s2)c1	4.8*	-0.5	6.8*	9.8	0.2	9.0*	3.1*	1.4	7.3*
CCCCc1nc2cc(C(=O)N(C)C3CCOCC3)ccc2o1	4.6*	0.9	7.6*	9.7	0.6	5.5*	6.8*	0.3	2.7
O=C(Nc1ccc([N+](=O)[O-])cc1)C(=O)Nc1cccc(C(=O)O)c1	5.4*	-7.0	11.4*	13.2*	2.7*	11.9*	8.5*	1.9	25.4*
O=C(/C=C\Nc1cccc(F)c1)c1ccc2c(c1)OCO2	4.7*	-2.7	9.0*	11.8*	0.2	6.8*	-0.5	1.1	7.2*
N#CCC[C@@H]1CC[C@]2(CCCN(S(=O)(=O)c3ccccc3)C2)O1	0.7	x	-2.3	3.1	-1.4	x	x	x	x
Nc1nn2cc(-c3ccccc3)nc2c2ccccc12	11.0*	2.1	19.4*	21.3*	6.0*	18.7*	10.1*	1.8	21.5*
SMILES	DAX1 inh-1	DAX1 inh-2	hcDAF12 agonist	hgDAF12 agonist	ssDAF12 agonist	DAX1 conf	SF1 AF2mut Luc	LXRb hcDAF ctr	hcDAF12 conf
CCOC(=O)c1ccc(NC(=O)Nc2ccc3c(c2)OCCO3)cc1	-2.2	-0.8	-3.0	-1.6	-1.5	x	x	x	x
COc1ccc(-n2c(=S)[nH]c3c(oc4ccccc43)c2=O)cc1	-0.3	0.0	-0.3	-0.1	-0.6	x	x	x	x
C/C(=N\NC(=O)c1ccccc1O)c1ccc(NC(=O)c2ccccc2)cc1	6.0*	0.0	7.4*	11.6*	-0.3	2.8	2.3	-0.1	2.2
COCCn1c(SCC(=O)Nc2ccc(F)cc2F)nc2c([nH]c3ccccc32)c1=O	2.9	0.0	4.3	-2.8	0.8	x	x	x	x
CC(=O)N1CSCC1C(=O)NNS(=O)(=O)c1ccccc1 (stereo unspecified)	0.0	x	-0.5	-1.4	-1.3	x	x	x	x
CCc1ccc(NC(=O)c2cnn3ccccc23)cc1	5.5*	-4.0	11.6*	4.7	0.6	6.1*	1.4	1.7	19.2*
Clc1ccc(OCc2nc(-c3ccccn3)no2)c(Br)c1	6.7*	-1.2	6.8*	6.4	0.4	18.1*	8.1*	1.5	10.2*
Cc1c(C(=O)Nc2ccncc2)oc2ccccc12	-0.7	0.4	0.7	-1.3	-1.8	x	x	x	x
Fc1cccc(C[n+]2csc3ccccc32)c1	-0.7	-0.4	0.2	5.1	-0.5	x	x	x	x
CCC(CO)Nc1ccn2nc(-c3cc(OC)c(OC)c(OC)c3)cc2n1 (stereo unspecified)	0.3	x	0.5	1.0	-1.4	x	x	x	x
CCn1c(O)c(/C=C2\C=Nc3ccccc32)sc1=Nc1ccc(C)cc1	0.3	0.4	-1.4	1.3	-1.9	x	x	x	x
CCn1c(=N)n(CC(O)c2ccco2)c2ccccc21 (stereo unspecified)	-0.1	0.7	-0.7	-4.5	-1.5	x	x	x	x
COc1ccc(NC(=O)c2ccccc2NS(=O)(=O)c2ccc(CNC(C)=O)cc2)c(OC)c1	0.1	-0.3	0.8	2.3	-0.7	x	x	x	x
O=C(Nc1ccc2ccccc2c1)C(c1ccccc1F)n1c(=O)c(-c2cc3ccccc3[nH]2)nc2ccccc21 (stereo unspecified)	0.1	x	5.4	6.0	0.6	x	x	x	x
